Hits are enriched below; roughly 2.7% of the tested compounds scored in any of these assays.
KDM5B inh: blocks human KDM5B histone demethylase activity | KDM5B demethylase, FDH-coupled NADH fluorescence (FDH is formaldehyde dehydrogenase) | AID 1347165 | Potency, µM (highest dose often 57.7 µM), most hits filed as inhibitors | actives 2.6% (n = 220,000); active = well fitted inhibition curve with a large enough effect; inconclusive = small, poorly fitted or top-dose-only effect; inactive = no such curve, though single readings can be large or run the other way; note: potency is the fitted concentration of half-maximal effect; 0% is about no effect; nearly all actives have a fitted effect of over 70% in size
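Measured: NADH fluorescence change, 30 min, RT. System: KDM5BΔAP 200 nM final, H3K4me3 peptide, α-KG, Fe(II), ascorbate, NAD⁺ plus FDH, pH 7.5 HEPES. Compounds: titrated, 10 min pre-incubation with enzyme.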
IP6K1 inh: IP6K1 kinase inhibition. IP6K1 kinase, ADP-Glo luminescence, 2 h; hits give low values. activity change, % (series mostly up to about 58 µM). actives 0.81% (n = 140,000); in the data active = activity change below about -25%; note: % is set by controls: 0 for no effect and ±100 for the full control effect
Target sequence (Q92551 whole entry, looked up): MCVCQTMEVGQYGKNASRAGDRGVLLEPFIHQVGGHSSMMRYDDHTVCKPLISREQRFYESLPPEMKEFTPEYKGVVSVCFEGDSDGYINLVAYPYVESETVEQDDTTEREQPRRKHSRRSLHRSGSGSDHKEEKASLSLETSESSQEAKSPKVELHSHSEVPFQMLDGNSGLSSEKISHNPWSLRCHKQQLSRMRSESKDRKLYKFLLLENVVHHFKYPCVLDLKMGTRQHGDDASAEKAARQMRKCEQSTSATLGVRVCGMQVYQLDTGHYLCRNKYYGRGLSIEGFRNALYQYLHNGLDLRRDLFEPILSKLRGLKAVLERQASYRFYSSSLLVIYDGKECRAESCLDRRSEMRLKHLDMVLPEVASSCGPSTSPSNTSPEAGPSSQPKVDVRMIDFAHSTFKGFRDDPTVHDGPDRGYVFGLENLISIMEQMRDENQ
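ADP-Glo luminescence measures ADP made by human IP6K1 during a 2 h RT reaction with ATP/IP6 (mix at 1.3 mM/130 uM); top library doses 57.5 and 19.1 uM final.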
The depositor's hits bear a star; i = inactive; ? = inconclusive; . = no result given.

SMILES | KDM5B inh | IP6K1 inh
CN(C)C[C@@H]1CN(c2ncccn2)C[C@H]1NC(=O)CCn1cccn1 | 28µM* | 6
Cn1nccc1OCc1cn2c(=O)n(C)cc(-c3ccsc3)c2n1 | ? | -5
COc1ncccc1-c1cnc2[nH]cc(CC(=O)Nc3nc(C)cs3)c2c1 | i | -17
Cc1cc(C(c2ccccc2Cl)N2CCN(C)CC2)c(NC(=O)c2ccco2)s1 (stereo unspecified) | i | .
C[S+](=O)([O-])N1CCC(Cn2ccc3c(N4CCOCC4)nc(-c4cccnc4)cc32)CC1 | ? | 17
O=C1NCc2ccccc2CC12CCCN2Cc1ccnc2ccccc12 (stereo unspecified) | 50µM* | -9
COc1ccc(-c2ccc3nnc(CNC(=O)c4cccc(OC(F)(F)F)c4)n3n2)cc1 | ? | 15
Cc1cc(CN(C)c2ccc(-c3nc(-c4ccccc4F)no3)cn2)on1 | 32µM* | -2
COc1ccc(C(C)NC(=O)c2cc3c(N4CCSCC4)nc(C)cn3n2)cc1OC (stereo unspecified) | 6.3µM* | 6
CCCCn1c(=O)n(CC(O)COc2ccc(OCC)cc2)c(=O)c2c1ncn2CCOC (stereo unspecified) | i | .
OCc1ccc(-c2cc3c(ccn3Cc3cccnc3)c(C3=CCOCC3)n2)cc1 | ? | -17
Cc1ccc(CNC(=O)Cc2c[nH]c3ccccc23)s1 | i | .
O=C(NCC1CC1)c1nc2cccnc2n(C2CCCC2)c1=O | . | 10
NC(=O)CN1C(=O)CO[C@H]2CN(Cc3ccc(C(F)(F)F)cc3)C[C@H]21 | i | -5
CNC(=O)c1cc(C2CC2)nc2c1c(C1CCCN1[S+](=O)([O-])c1ccccc1)nn2C (stereo unspecified) | . | 2
Cn1ncc2c(C(=O)NCc3ccc(Cl)cc3)cc(-c3cccc(F)c3)nc21 | . | 15
Cc1noc(/C=C/c2ccccc2F)c1S(=O)(=O)N1CCCC(C(=O)N2CCC(C)CC2)C1 (stereo unspecified) | i | .
O=C(Nc1ccc(Cl)cc1)c1nc2c(o1)CCN(Cc1nccs1)CC2 | i | 10
O=C1NC2(CCCN(Cc3ccccc3C(F)(F)F)C2)COc2ccccc21 (stereo unspecified) | 35µM* | 27
Cc1nc(CN2C[C@H](C(=O)Nc3cccc(F)c3)C[C@@H]2c2ccc(F)cc2)cs1 | ? | -4
CCOc1ccc(C(=O)N2CCN(c3ncccn3)CC2)cc1 | i | .
Nc1cccn2nc(C3CCC3)nc12 | 18µM* | 12
COc1ccc(CC(=O)NC2CCCc3c2[nH]c2c(Cl)cccc32)cc1 (stereo unspecified) | i | 11
O=c1oc2cc(OCc3nn[nH]n3)ccc2cc1-c1ccc(Cl)cc1 | i | .
COCc1cccc(-c2ccc3c(n2)c(=O)ncn3Cc2ccccc2)c1 | ? | 15
SMILES | KDM5B inh | IP6K1 inh
Cc1ccc(-c2cc3c(=O)n(CCNC(=O)c4ccccc4F)ccn3n2)c(C)c1 | i | 0
O=C1Cc2cc(-c3csc(Nc4ccccc4Cl)n3)ccc2N1 | i | .
CCc1ccc(C(=O)NCCn2ccn3nc(-c4ccc(F)cc4)cc3c2=O)cc1 | i | -11
Cc1oc2ncnc(N3CCOCC3)c2c1C(=O)NCC1CCN(Cc2cccc(F)c2)CC1 | i | .
CC1(COc2ccccc2)COc2ccc(C(=O)NCc3ccc4c(c3)OCO4)cc2N1 (stereo unspecified) | ? | 10
Cc1cc(C)c(C(=O)C(C)Oc2ccc(C#N)cc2)cc1C (stereo unspecified) | i | .
O=C(O)CCCC(=O)N[C@H]1CO[C@H]2[C@@H]1OC[C@@H]2Nc1nccc(-c2ccc3c(c2)OCO3)n1 | 28µM* | 0
Cc1cc(NC(=O)C(=O)c2c[nH]c3ccc(Br)cc23)no1 | i | .
COCCNC(=O)C1CCCN1Cc1cccc(-c2ccc(C)c(Cl)c2)c1 (stereo unspecified) | . | 16
CCOc1cccc(CNC2CCCCC2)c1 | i | .
O=C(Oc1ccc2c(=O)c(-c3ccc(Br)cc3)coc2c1)c1ccco1 | i | .
CCC(C)NC(=O)CCc1ccc(C#N)cc1 (stereo unspecified) | i | .
O=C(CCNc1c(-c2cccc(F)c2)nc2cnccn12)NCC1CCCO1 (stereo unspecified) | 28µM* | 3
CN(C)c1ccc(-c2noc([C@@H]3CCCN3Cc3cnc4ccccc4c3)n2)cn1 | 28µM* | 18
O=C(Cc1ccccn1)N1CCN(c2nc3ncccc3o2)CC1 | ? | -12
COc1cccc(-c2ncc(CNC(=O)[C@H]3CC[C@@H](N)C3)s2)c1 | 25µM* | 23
O=C(NCCC1=CCCCC1)C1CC(=O)N(c2n[nH]c3ccccc23)C1 (stereo unspecified) | 25µM* | -1
COc1ccc(CC(=O)N2CCC[C@H]2c2nc(-c3ccc(OC)c(OC)c3)no2)cc1Cl | ? | 9
CCn1c2ccccc2c2cc(CN3CCN(Cc4ccc(Cl)cc4)CC3)ccc21 | ? | -20
COc1ccc(OC)c(-c2cc(-c3cccs3)nc3c(C)noc23)c1 | 40µM* | -11
CC(C)NC(=O)N1CCN(C(=O)NC2CCCCC2)[C@@H](C(=O)N[C@H](Cc2c[nH]c3ccccc23)C(N)=O)C1 | i | 1
N[C@@H](Cc1cc(I)c(Oc2ccc(O)c(I)c2)c(I)c1)C(=O)O | . | -34*
O=C1NCc2ccccc2CC12CCCN2Cc1ccc2ccccc2n1 (stereo unspecified) | ? | 2
CCC(CC)NC(=O)c1ccc2nccn2c1 | . | 29
CC1=C[C@@H](CNC(=O)CC(C)(C)C)[C@H](C(C)C)C[C@H]1CC(=O)O | 28µM* | 3
SMILES | KDM5B inh | IP6K1 inh
O=C(CSc1ncnc2sc3c(c12)CCCC3)Nc1ccc(Cl)cn1 | i | .
COc1ccc2cc(C(=O)NCC(C)N3CCCC3)c(C)nc2c1 (stereo unspecified) | i | .
Cc1ccc(NC(=O)c2cc3c(N4CCSCC4)nc(C)cn3n2)cc1 | 35µM* | 7
COc1ccccc1-c1cc(-c2ccsc2)c2onc(C)c2n1 | 28µM* | -9
CCCN(C)c1nccnc1OC1CCN(C(=O)c2ccccc2OC)C1 (stereo unspecified) | 28µM* | 12
COc1ccc(CNC(=O)C2CCCN2Cc2cccc(-c3ccc(C)c(Cl)c3)c2)cc1 (stereo unspecified) | . | 16
COc1ccc2nc(/C=C/c3ccc(OC)c(OC)c3OC)sc2c1 | i | .
Cc1ccc(-c2cc(C(=O)NCc3ccccc3)[nH]n2)c(O)c1C | i | .
CC(C)CC(NC(=O)c1cnc2ccccc2c1)c1nnc2n1CCNCC2 (stereo unspecified) | i | -3
CCc1ccc([S+](=O)([O-])c2nnn3c2nc(NCc2ccncc2)c2ccccc23)cc1 | 50µM* | 22
Cc1sc(NC(=O)c2ccccc2)c(C(c2ccccc2)N2CCOCC2)c1C (stereo unspecified) | i | .
NNC(=O)c1cccc([N+](=O)[O-])c1 | i | .
COc1ccc(-c2ccc3c(n2)CN(Cc2ccc(F)cc2)C(=O)CO3)cc1 | 22µM* | -3
Cc1ccc(C23CC4CC(CC(C(=O)Nc5ccccc5Br)(C4)C2)C3)cc1 | i | .
OCc1ccc(-c2cc(-c3ccncc3)c3cncn3c2)cc1 | ? | 2
CC1(CCCCc2ccccc2)COc2ccc(C(=O)NC3CCOCC3)cc2N1 (stereo unspecified) | 35µM* | 10

Bioassay records from PubChem.
